Inconclusive results are not listed. Active and inactive are the calls of the source. The calls were made as follows: active = hit-call score of the fitted dose curve at least 0.9, where 1 is the maximum; inconclusive = response in the unintended direction; inactive = score below 0.9.
Assay: Tanguay_ZF_120hpf_EYE_legacy: (Legacy) Oregon State University Tanguay Lab 120 Hour Post-fertilization zebrafish Assay for Eye Malformation (AID 2283636);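 also: binary presence or absence of eye malformation scored by brightfield in 120 hpf larvae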
In short: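 Dechorionated wild-type Tropical 5D zebrafish embryos were exposed statically from 6 hpf, one per well, to 120 hpf at 28C in sealed, foil-covered plates with 0.64% DMSO. Eye malformation was scored present/absent by brightfield microscopy against DMSO controls.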
With Oc1cc(Cl)c(Cl)cc1Cl the outcome was “inactive”. In the case of Oc1c(Cl)cc(Cl)cc1Cl, the outcome is reported as “inactive”. For O=C(N[C@H]1CN2CCC1CC2)c1ccc2c(c1)OCCO2, the outcome was “inactive”. For COc1ccccc1N, the outcome was “inactive”. For Clc1cccc(Cl)c1, the outcome was “inactive”. In the case of N#Cc1cccnc1, the outcome is reported as “inactive”. For OCCN(CCO)CCO, the outcome was “inactive”. For O=C(O)C1(c2ccc3c(c2)OC[C@H](Cc2ccc(-c4ccccc4)cc2)[C@H]3O)CCCC1, the outcome was “inactive”. In the case of CN(C)C(=S)S, the outcome is reported as “inactive”. In the case of Cc1cc(C)cc(C)c1, the outcome is reported as “inactive”. For Clc1cccc(Cl)c1Cl, the outcome was “inactive”. With CC(C)(C)c1ccccc1O the outcome was “inactive”. In the case of CCCCCCCCCCCCc1cccc(S(=O)(=O)O)c1, the outcome is reported as “inactive”.

Assay: Tanguay_ZF_120hpf_SNOU_legacy: (Legacy) Oregon State University Tanguay Lab 120 Hour Post-fertilization zebrafish Assay for Snout Malformation (AID 2283637)
In short: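 Tropical 5D wild-type zebrafish embryos, dechorionated with pronase at 4 hpf, were exposed singly from 6 hpf to 120 hpf statically at 28C in 0.64% DMSO. Snout malformation was scored present/absent by brightfield microscopy, fitted against DMSO.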
For Oc1cc(Cl)c(Cl)cc1Cl, the outcome was “inactive”. For Oc1c(Cl)cc(Cl)cc1Cl, the outcome was “inactive”. With O=C(N[C@H]1CN2CCC1CC2)c1ccc2c(c1)OCCO2 the outcome was “inactive”. In the case of COc1ccccc1N, the outcome is reported as “inactive”. With Clc1cccc(Cl)c1 the outcome was “inactive”. In the case of N#Cc1cccnc1, the outcome is reported as “inactive”. With CC(C)O.CC(C)O.OCCN(CCO)CCO.OCCN(CCO)CCO.[Ti] the outcome was “inactive”. In the case of OCCN(CCO)CCO, the outcome is reported as “inactive”. For O=C(O)C1(c2ccc3c(c2)OC[C@H](Cc2ccc(-c4ccccc4)cc2)[C@H]3O)CCCC1, the outcome was “inactive”. For CN(C)C(=S)S, the outcome was “inactive”. With Cc1cc(C)cc(C)c1 the outcome was “inactive”. In the case of Clc1cccc(Cl)c1Cl, the outcome is reported as “inactive”. With CC(C)(C)c1ccccc1O the outcome was “inactive”.

Assay: Tanguay_ZF_120hpf_JAW_legacy: (Legacy) Oregon State University Tanguay Lab 120 Hour Post-fertilization zebrafish Assay for Jaw Malformation (AID 2283638)
In short: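 Binary jaw-malformation call at 120 hpf by brightfield microscopy. Embryos (Tropical 5D strain, chorion removed at 4 hpf) were dosed statically at 6 hpf, one per well, at 28C with 0.64% DMSO. Embryos that died were not scored.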
In the case of Oc1cc(Cl)c(Cl)cc1Cl, the outcome is reported as “inactive”. For Oc1c(Cl)cc(Cl)cc1Cl, the outcome was “inactive”. In the case of O=C(N[C@H]1CN2CCC1CC2)c1ccc2c(c1)OCCO2, the outcome is reported as “inactive”. With COc1ccccc1N the outcome was “inactive”. For Clc1cccc(Cl)c1, the outcome was “inactive”. In the case of N#Cc1cccnc1, the outcome is reported as “inactive”. In the case of CC(C)O.CC(C)O.OCCN(CCO)CCO.OCCN(CCO)CCO.[Ti], the outcome is reported as “inactive”. For OCCN(CCO)CCO, the outcome was “inactive”. With CN(C)C(=S)S the outcome was “inactive”. For Cc1cc(C)cc(C)c1, the outcome was “inactive”. In the case of Clc1cccc(Cl)c1Cl, the outcome is reported as “inactive”. With CC(C)(C)c1ccccc1O the outcome was “inactive”. In the case of CCCCCCCCCCCCc1cccc(S(=O)(=O)O)c1, the outcome is reported as “inactive”.

Assay: Tanguay_ZF_120hpf_OTIC_legacy: (Legacy) Oregon State University Tanguay Lab 120 Hour Post-fertilization zebrafish Assay for Otic Vesicle Malformation (AID 2283639)
In short: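 Tropical 5D wild-type zebrafish embryos were exposed statically in sealed, foil-covered plates at 28C until 120 hpf, with 0.64% (vol/vol) DMSO final. Otic vesicle malformation was scored present/absent by brightfield microscopy, with DMSO as baseline.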
For Oc1cc(Cl)c(Cl)cc1Cl, the outcome was “inactive”. With Oc1c(Cl)cc(Cl)cc1Cl the outcome was “inactive”. With O=C(N[C@H]1CN2CCC1CC2)c1ccc2c(c1)OCCO2 the outcome was “inactive”. For Clc1cccc(Cl)c1, the outcome was “inactive”. With N#Cc1cccnc1 the outcome was “inactive”. With CC(C)O.CC(C)O.OCCN(CCO)CCO.OCCN(CCO)CCO.[Ti] the outcome was “inactive”. In the case of OCCN(CCO)CCO, the outcome is reported as “inactive”. In the case of O=C(O)C1(c2ccc3c(c2)OC[C@H](Cc2ccc(-c4ccccc4)cc2)[C@H]3O)CCCC1, the outcome is reported as “inactive”. With Cc1cc(C)cc(C)c1 the outcome was “inactive”. In the case of Clc1cccc(Cl)c1Cl, the outcome is reported as “inactive”. For CC(C)(C)c1ccccc1O, the outcome was “inactive”. With CCCCCCCCCCCCc1cccc(S(=O)(=O)O)c1 the outcome was “inactive”.
